# Several values for one entry are separate records, joined by “and”; a condition that tells them apart may be missing. Identical values can stand only once. In all, about 110,000 compounds went through this assay and about 190 (0.17%) were called active. No stated cut-off is given here; in the data, active means inhibition above about 50%; inactive means the rest. This excerpt belongs to a sample that is enriched for actives. Measured potencies and affinities stand elsewhere. The source holds several records for some structures; these can differ, active in one and inactive in another.
# Target: Dual specificity protein phosphatase 6 (Rattus norvegicus) (UniProt Q64346)
# Sequence (Q64346 whole entry, looked up): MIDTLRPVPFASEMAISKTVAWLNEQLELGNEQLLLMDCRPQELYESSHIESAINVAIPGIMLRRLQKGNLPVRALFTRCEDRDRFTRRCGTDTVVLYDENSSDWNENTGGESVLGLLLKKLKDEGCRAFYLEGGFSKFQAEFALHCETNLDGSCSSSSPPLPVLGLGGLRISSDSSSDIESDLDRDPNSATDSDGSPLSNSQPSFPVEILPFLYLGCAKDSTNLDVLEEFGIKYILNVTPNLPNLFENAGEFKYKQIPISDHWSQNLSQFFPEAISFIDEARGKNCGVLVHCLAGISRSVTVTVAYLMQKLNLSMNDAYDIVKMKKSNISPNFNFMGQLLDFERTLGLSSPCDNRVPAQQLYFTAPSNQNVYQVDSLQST
# Test: inhibition of rat DUSP6 enzyme activity – biochemical, in vitro, primary screen (AID 425);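 further: plate controls were vehicle for no effect and reference inhibitor for full effect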
# Settings: recombinant MKP-3 phosphatase activity, fluorescence; at 20 µM; stronger effect = higher value
row,Structure (SMILES),inhibition
1,Oc1ccc(/C=N/N=C/c2ccc(O)c(O)c2)cc1O,1.8% (inactive)
2,CCOC(=O)CSc1nnc(Cn2nnc(-c3ccccc3)n2)n1C,0.9% (inactive)
3,O=[N+]([O-])c1ccc(OCCCCCN2CCCCC2)cc1,0.4% (inactive)
4,Cc1ccc(/C(O)=C(\C#N)c2nc3ccccc3[nH]2)cc1,5.3% (inactive)
5,COc1ccc2noc3c2c1C(=O)c1ccccc1-3,102% (active) and -3.3% (inactive)
6,O=C(Nc1cccc2c1CCCC2)c1ccc(Br)cc1,2.6% (inactive)
7,O=C1c2ccc(-c3nc4ccccc4c(=O)o3)cc2C(=O)N1c1ccc(I)cc1,-0.1% (inactive)
8,CCCOc1ccc(C(=O)Nc2ccc(C)cc2[N+](=O)[O-])cc1,2.7% (inactive)
9,O=C1C(Cl)=CC(=NS(=O)(=O)c2ccc(Cl)cc2)c2ccccc21,95.7% (active)
10,CC(C)OC1=C(Cl)C(=O)c2ccccc2C1=O,5.3% (inactive)
11,COc1cc2c(C#N)c(N3CCCCC3)nc(N)c2c(N)n1,8% (inactive)
12,Cc1nc(C)n(C)c(=O)c1-c1ccccc1,-0.4% (inactive)
13,O=C(c1cn(-c2ccccc2)nc1-c1ccc(F)cc1)N1CCOCC1,-13.6% (inactive)
14,CC(=O)c1ccc(NC2=C(Cl)C(=O)c3ccccc3C2=O)cc1,-8.2% (inactive)
15,O=C1c2ccccc2-c2onc3c(Cl)cc(Sc4ccccc4)c1c23,3.9% (inactive)
16,COC(=O)c1cc2c([nH]c3ccccc32)c(C)n1,-4% (inactive)
17,CCSc1nc(N)c2c3c(sc2n1)COC(C)(CC)C3 (stereo unspecified),3.9% (inactive)
18,Oc1ccc(C2Nc3ccc4ccccc4c3C3C=CCC32)cc1 (stereo unspecified),2.7% (inactive)
19,O=C(O)c1cccc2c1NC(c1ccc(Cl)cc1)C1CC=CC21 (stereo unspecified),69.9% (active)
20,CCOc1cccc(/C=N\NC(=O)Cc2cccn2C)c1O,2.2% (inactive)
21,O=C1c2ccccc2-c2onc3c(Br)cc(O)c1c23,87.7% (active)

row,Structure (SMILES),inhibition
1,CCC(=O)Nc1c(C#N)c2nc3ccccc3nc2n1-c1ccc(C)cc1,1.4% (inactive)
2,Cc1cc(NC(=O)c2nn3c(c2Cl)NC(c2ccc(Br)cc2)CC3C(F)(F)F)no1 (stereo unspecified),-0.7% (inactive)
3,CC1=CC(=O)C=C/C1=N\OS(=O)(=O)c1ccccc1,8.7% (inactive)
4,Cc1onc(-c2ccccc2)c1C(=O)NCCNc1c(Cl)cccc1[N+](=O)[O-],3.9% (inactive)
5,Cc1ccc(C)c(S(=O)(=O)/N=C2\C=CC(=O)c3ccccc32)c1,63.5% (active)
6,Cc1onc(-c2ccccc2Cl)c1C(=O)NCc1cccs1,5.5% (inactive)
7,Cc1cc(Cl)c2cc(C(=O)O)ccc2n1,3.5% (inactive)
8,CC(=O)NC1=C(N(C)C)C(=O)c2ccccc2C1=O,0.7% (inactive)
9,COc1ccccc1CNC(=O)C(NC(=O)C1CCCCC1)C(C)C (stereo unspecified),-3.5% (inactive)
10,O=C(O)CC(NC(=O)C(c1ccccc1)c1ccccc1)c1ccco1 (stereo unspecified),-9.2% (inactive)
11,CCC(=O)N1CCc2cc(Br)cc(S(=O)(=O)N3CCN(C(=O)c4ccco4)CC3)c21,4.6% (inactive)
12,O=C(NCC1CCCO1)c1cnn2c1NC(c1ccco1)CC2C(F)(F)F (stereo unspecified),-1.8% (inactive)
13,O=C1NC(=S)S/C1=C\c1ccccc1[N+](=O)[O-],122% (active)
14,CCOC(=O)/C=C/CSc1nc2sc3c(c2c(=O)[nH]1)CCCC3,3.4% (inactive)
15,Cc1cc(O)c2c(-c3ccccc3)cc(=O)oc2c1,-1.9% (inactive)
16,CCOc1ccc(N(CC(=O)NCc2ccccc2)S(C)(=O)=O)cc1,-13.8% (inactive)
17,Cc1nc(=O)c(-c2ccccc2)c(C)n1-c1ccc(O)c(C(=O)O)c1,-7.4% (inactive)
18,CCOCCOC(=O)C1=C(C)N(C)C(=O)NC1c1cc(Cl)c(O)c(OCC)c1 (stereo unspecified),-5.1% (inactive)
19,COc1cc(Br)c(/C=C2/SC(=S)NC2=O)cc1OC,-0.6% (inactive)
20,Cc1nc2ncccn2c1-c1csc(Nc2cccc(O)c2)n1,2.7% (inactive)
21,O=C1NC(=S)N/C1=C/c1cc2c(cc1[N+](=O)[O-])OCO2,64.9% (active)

row,Structure (SMILES),inhibition
1,O=C(O)c1ccc(NC2=C(N3CCCCC3)C(=O)c3ccccc3C2=O)cc1,1.7% (inactive)
2,O=C(O)c1cc(-c2ccc(C=C3C(=O)c4ccccc4C3=O)o2)ccc1O,47.2% (inactive)
3,CCOC(=O)C1(C)NC(c2cc(OC)c(OC)c(OC)c2)C2C(=O)N(CC)C(=O)C21 (stereo unspecified),4.9% (inactive)
4,O=C(O)c1cccc2c1NC(c1cccc(Cl)c1Cl)C1CC=CC21 (stereo unspecified),27.8% (inactive)
5,CCOC(=O)c1sc2ncn(C(C)C(=O)OCC)c(=O)c2c1C (stereo unspecified),0.5% (inactive)
6,O=C1/C(=C/c2ccccc2[N+](=O)[O-])SC(=S)N1c1cccc(Br)c1,4.2% (inactive)
7,O=C(NCC1CCCO1)c1cc2nc(-c3ccc(F)cc3)cc(C(F)(F)F)n2n1 (stereo unspecified),2.8% (inactive)
8,CCc1c(C)nc2c(OC)cccc2c1Cl,2.1% (inactive)
9,O=C(CSCc1cnn(-c2ccccc2)c1-n1cccc1)NCc1cccs1,-0.1% (inactive)
10,Cc1ccc(-n2nc(-c3ccccc3)c3c2C(=O)C=CC3=O)cc1,38.9% (inactive)
11,CCN(CC)C(=O)CSc1nc2cccnc2n1-c1ccccc1OC,-6.6% (inactive)
12,O=C(O)c1ccc(-n2c(=O)c3ccccc3c3ccccc3c2=O)cc1,1.5% (inactive)
13,c1ccc(Cn2ncc3c(N4CCN(c5ccccn5)CC4)ncnc32)cc1,6.4% (inactive)
14,O=c1c2ccc(Br)c3cccc(c32)c2nc3ccc4c5c(ccc(c35)n12)CC4,0.3% (inactive)
15,Cc1nn(-c2ccccc2)c(C)c1Sc1ccc(Cl)cc1,74.7% (active)
16,CCOc1ccc(-c2cc(OCC)c3c(C)oc(C)c3c(=[O+]CC)c2)cc1,3.9% (inactive)
17,COc1ccc2c(c1OC)CN(C)CCc1cc3c(cc1C(O)C2)OCO3 (stereo unspecified),-15.6% (inactive)
18,O=[N+]([O-])c1cccc2c1NC(c1ccc(F)cc1)C1CC=CC21 (stereo unspecified),-0.5% (inactive)
19,Cn1c(-c2ccccn2)nc2ccccc21,1.2% (inactive)
